Screens as filed in PubChem BioAssay.
Most compounds without a hit are left out; they make up all but 10% or so of the library.
CtBP-E1A inh: inhibitors of CtBP/E1A interaction; AlphaScreen GST-E1A/His-CtBP binding, 1536-well; active compounds read low; 0.49% of 340,000 active; activity change, % (concentration not given with the values); in the data active = activity change below about -65%; inconclusive = mostly about -30% to -63%; note: % is set by controls: 0 for no effect and ±100 for the full control effect
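GST-E1A and His-tagged CtBP (125 nM each as 5X stock) were preincubated with pin-transferred compound for 2 h at 37 °C in the dark, then glutathione donor and nickel acceptor beads were added for 1 h before AlphaScreen reading.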
JMJD2A Tudor inh: JMJD2A Tudor domain (human) inhibition | 4.4% of 390,000 active | O75164 | Potency, µM (top dose mostly 114 µM), for inactives: top-dose activity change, negative = inhibition, most hits filed as inhibitors | AID 504339 | AlphaScreen JMJD2A-Tudor / H3K4me3 peptide binding; note: potency is the fitted concentration of half-maximal effect; % is set by controls: 0 for no effect and ±100 for the full control effect; nearly all actives have a fitted effect of over 50% in size
HP1b chromo inh: HP1-beta chromodomain-methylated histone interaction inhibition. P83916. AlphaScreen HP1-beta / biotin-H3K9me3 peptide binding. Potency, µM (series often up to 114 µM), for inactives: at the highest dose activity change, negative = inhibition, usual class: inhibitors. 0.56% of 390,000 active. AID 540317; note: potency is the fitted concentration of half-maximal effect; nearly all actives have a fitted effect of over 70% in size
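AlphaScreen: HP1-beta (50 nM) preformed 30 min with biotin-H3(1-18)K9me3 peptide (50 nM) in PBS pH 7.4, 0.01% Tween-20. Compound added for 30 min at RT, then streptavidin donor/nickel chelate acceptor beads (10 ug/mL) for 30 min.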
BAZ2B inh: inhibitors of human BAZ2B bromodomain | Q9UIF8 | AlphaScreen BAZ2B-H3K14Ac peptide displacement | Potency, µM (top dose mostly 114 µM), without a hit: top-dose activity change, negative = inhibition, hits mostly inhibitors | 4.4% of 360,000 active | AID 504333; note: potency is the fitted concentration of half-maximal effect; % is set by controls: 0 for no effect and ±100 for the full control effect; nearly all actives have a fitted effect of over 60% in size
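Compounds, titrated to a top concentration of 110 uM, were incubated 30 min at room temperature with preformed BAZ2B/acetyl-K14 H3 peptide complex (50 nM each). Proximity signal was measured by AlphaScreen after 20 min with beads.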
Six1-Eya2 inh: inhibitors of human Six1/Eya2 interaction. Q15475+O00167. AlphaScreen GST-Six1/His-Eya2 binding, biochemical; active compounds read low. activity change, % (concentration not given with the values). 0.56% of 360,000 active; in the data active = activity change below about -65%; inconclusive = mostly about -30% to -63%; note: % is set by controls: 0 for no effect and ±100 for the full control effect
Target sequence (O00167 whole entry, looked up): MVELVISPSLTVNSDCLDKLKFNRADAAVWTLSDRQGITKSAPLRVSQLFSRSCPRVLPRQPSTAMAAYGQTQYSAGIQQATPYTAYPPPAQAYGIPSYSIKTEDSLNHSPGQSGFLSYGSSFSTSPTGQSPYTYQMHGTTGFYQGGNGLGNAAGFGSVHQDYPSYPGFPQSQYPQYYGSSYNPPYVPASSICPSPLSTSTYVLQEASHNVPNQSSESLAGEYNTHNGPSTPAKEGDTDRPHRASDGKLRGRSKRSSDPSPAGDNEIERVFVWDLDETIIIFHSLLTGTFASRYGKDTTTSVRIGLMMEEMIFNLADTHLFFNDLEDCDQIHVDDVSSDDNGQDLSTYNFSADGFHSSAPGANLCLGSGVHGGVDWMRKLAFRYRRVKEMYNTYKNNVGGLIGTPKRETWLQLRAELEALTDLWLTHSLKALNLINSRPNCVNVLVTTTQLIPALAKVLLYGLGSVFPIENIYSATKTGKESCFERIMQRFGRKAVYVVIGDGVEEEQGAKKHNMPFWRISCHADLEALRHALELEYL
Target sequence (Q15475 whole entry, looked up): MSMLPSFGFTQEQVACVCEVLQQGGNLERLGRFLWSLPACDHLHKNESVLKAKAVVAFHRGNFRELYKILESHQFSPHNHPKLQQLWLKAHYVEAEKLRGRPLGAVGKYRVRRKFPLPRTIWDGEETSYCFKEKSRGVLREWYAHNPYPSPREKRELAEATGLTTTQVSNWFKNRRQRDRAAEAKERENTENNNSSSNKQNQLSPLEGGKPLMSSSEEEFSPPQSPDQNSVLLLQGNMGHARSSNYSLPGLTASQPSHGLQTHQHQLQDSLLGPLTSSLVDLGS
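Compounds are tested against tagged Six1 and Eya2 proteins bridged by glutathione donor and nickel acceptor beads; after a one-hour incubation at 37 °C without light, AlphaScreen emission is recorded.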
G9a block: blocks human histone lysine methyltransferase G9a; 8.8% of 350,000 active; Q96KQ7; G9a H3K9 monomethylation, AlphaScreen, 2 h; Potency, µM (series often up to 102 µM), without a hit: at the highest dose activity, negative = inhibition, hits mostly inhibitors; note: potency is the fitted concentration of half-maximal effect; % is set by controls: 0 for no effect and ±100 for the full control effect; nearly all actives have a fitted effect of over 75% in size
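G9a (20 nM) was preincubated 15 min with compound, then reacted 2 h at room temperature with 500 nM biotin-H3K9 peptide and 20 µM SAM. Monomethyl-H3K9 detected by AlphaScreen using anti-H3K9me1 antibody.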
* = called active by the depositor; u = inconclusive; x = not tested or not shown; [ ] = dose if it differs, or a comment. Unless noted, calls come from the whole dose curve; as a rule, active = well fitted inhibition curve with a large enough effect; inconclusive = small, poorly fitted or top-dose-only effect; inactive = no such curve, though single readings can be large or run the other way.

SMILES | CtBP-E1A inh | JMJD2A Tudor inh | HP1b chromo inh | BAZ2B inh | Six1-Eya2 inh | G9a block
CCCN(CCC)C(=O)c1cc2c(=O)n3cccc(C)c3nc2n1C | x | -4.3% | 41.4% | 0.1% | x | 12.3%[59 µM]
Cc1c(C(=O)C(=O)NCc2cccs2)c2ccccc2n1C | -4.4 | -23.4% | 11.6% | -9.6% | -1.9 | -21.4%
Cc1nnc(SCC(=O)c2ccc(Cl)cc2)n(N)c1=O | 2.4 | -8.0% | 21.0% | -24.9% | 12.0 | u
COc1ccccc1/C=N/NS(=O)(=O)c1ccccc1 | x | 3.0% | 77.1% | -5.3% | 0.3 | u
COc1ccc(Cc2ccccc2C(=O)O)cc1 | -5.2 | -10.3% | 9.4%[57 µM] | x | 7.8 | x
CCc1ccccc1NNC(=O)c1cc(C)on1 | x | -10.3% | 49.6% | 2.3% | 2.2 | 3.16µM*
Cc1nc(NC(=O)c2ccc(Cl)cc2)sc1-c1csc(Nc2cccc(F)c2)n1 | x | x | x | -3.2%[57.1 µM] | x | 50.1µM*
Cc1ccc(-c2nc(-c3cc4cc(Cl)ccc4oc3=O)sc2C)cc1 | x | 15.4%[57.1 µM] | 42.8%[57 µM] | x | x | x
Cc1ccc(-c2csc(N3CCN(c4cc5c(cc4Cl)nc(C)n5CCN4CCCCC4)CC3)n2)cc1 | -12.3 | 39.8µM* | -24.5% | -38.3%[57.1 µM] | -21.5 | 44.7µM*
COc1cc(C2C(C(C)=O)=C(C)Nc3ncnn32)ccc1O (stereo not drawn) | -0.4 | -1.2% | 27.8% | 1.7% | 6.2 | -1.0%[59 µM]
CCOc1ccc(OCC)c(NC(=O)CCc2nc3cccnc3n2Cc2cccs2)c1 | x | -20.9% | 33.6% | -14.9% | x | -4.8%[59 µM]
CC(C)c1nnc(N2C(=O)C(O)=C(C(=O)c3cccs3)C2c2ccccc2)s1 (stereo not drawn) | 2.5 | -28.4% | 8.3% | 79.4µM* | 6.8 | 25.1µM*
COc1cc(C23CCCN(CCC(C(C)(C)C)C2)C32OCCO2)cc(OC)c1OC (stereo not drawn) | -24.4 | x | x | x | -28.1 | x
CSc1nnc(C)c(/C=C/NOCc2ccc(Cl)cc2)n1 | -2.1 | u | -17.9% | u | -5.9 | 12.6µM*
CN1CCN(Cc2ccc(OCc3ccccc3)cc2)CC1 | 0.5 | -21.8% | 34.0% | -30.1% | -2.3 | 6.5%[59 µM]
Cc1nc2ccccc2c(=O)n1/N=C/c1ccc(F)cc1 | 4.5 | -9.6% | 14.3% | -2.3% | 1.3 | u
CCOC(=O)c1c(-c2ccc(C)o2)csc1NC(=S)NC(=O)c1ccccc1Br | -15.3 | u | u | -9.5% | -15.4 | 31.6µM*
O=C1C2C3C=CC(C4CC34)C2C(=O)N1/N=C/c1c[nH]c2ccccc12 (stereo not drawn) | 3.6 | -9.8% | 37.8% | 21.0% | 9.1 | 50.1µM*
COc1ccc(S(=O)(=O)NC(C)C(=O)Nc2cccc(C(C)=O)c2)cc1 (stereo not drawn) | 4.2 | -15.4% | 11.5% | 7.0% | 15.2 | u
CN(Cc1ccccc1)CC(O)COc1ccc(CNCc2nccn2C)cc1 (stereo not drawn) | x | -15.0%[11.4 µM] | 14.3% | 56.2µM* | -15.4 | x
CCOc1cc(C(=O)Nc2ccc(-c3nc4ncccc4o3)cc2C)cc(OCC)c1OCC | x | -15.7% | 5.9% | -14.6% | x | 0.0%[59 µM]
CCn1cc(C(=O)O)c(=O)c2cc(F)c(N3CCN(C(=S)NC(=O)c4ccccc4F)CC3)cc21 | 7.4 | u | 7.1% | u | 5.1 | u
O=C(CN1C(=O)CC(c2ccco2)Sc2ccccc21)Nc1ccccc1F (stereo not drawn) | -5.9 | u | 1.3% | u | -11.4 | u
CC(C)Oc1cccc(C(=O)NC(=S)Nc2ccc(N3CCN(C)CC3)cc2)c1 | x | 50.1µM* | u | 39.8µM* | -4.7 | x
CN(C)/C=N/c1sc2c(c1C#N)CCCC2 | 23.1 | -32.2% | 12.8% | u | 2.0 | 50.1µM*
SMILES | CtBP-E1A inh | JMJD2A Tudor inh | HP1b chromo inh | BAZ2B inh | Six1-Eya2 inh | G9a block
CCOc1cccc2sc(N(CCCN(C)C)C(=O)c3ccc(S(=O)(=O)N(C)CC4CCCO4)cc3)nc12 (stereo not drawn) | 2.9 | -19.4% | 8.7% | -23.1% | 2.2 | -6.9%
O=C(CSc1nc2ncccc2[nH]1)c1cccc([N+](=O)[O-])c1 | -11.9 | -27.2% | 8.9% | 6.9% | -5.3 | 39.8µM*
COc1ccc(NC(=O)c2c[nH]n3c(=O)cc(C4CCN(C(=O)OC(C)(C)C)CC4)nc23)cc1Cl | -2.0 | -26.7% | 17.0% | u | -3.3 | 44.7µM*
COc1ccc(S(=O)(=O)N2CCN(c3ccccc3F)CC2)cc1-c1noc(C)n1 | x | -14.4% | 84.8% | 56.2µM* | x | 0.501µM*
CCOc1cc(N2CCOCC2)c(OCC)cc1NC(=O)CCC1CCCC1 | -0.2 | -24.1% | 4.0% | -34.0% | -5.1 | -3.5%[59 µM]
CCN(C(=O)COC(=O)c1ccc(OC)c(S(=O)(=O)N(C)Cc2ccccc2)c1)C1CCS(=O)(=O)C1 (stereo not drawn) | -13.9 | -10.8% | 20.6% | 7.5% | 0.9 | u
CCc1ccc(S(=O)(=O)/N=C2\C=C(NS(=O)(=O)c3ccccc3)C(=O)c3ccccc32)cc1 | u | 22.4µM* | 14.1µM* | 8.91µM* | -15.1 | 12.6µM*
O=C(CSc1nc(-c2cccs2)nc2cc(=O)[nH]n12)Nc1ccccc1 | x | -24.0% | 32.4% | 56.2µM* | x | 17.4%[59 µM]
COc1ccccc1N1CCN(c2c3c(nc4nncn24)CCC3)CC1 | x | -12.9% | 34.0% | -3.1% | x | -7.8%[59 µM]
COC(=O)CC1C2(C)CC34OC5(C)O[C@@]6(C7/C(=C(/OC)C(C)C)C(=O)OC(c8ccoc8)[C@@]7(C)C(OC(=O)C(C)C)C(OC)[C@]6(O5)[C@@]13C)C(OC)[C@]4(OC)C2OC(C)=O (stereo partly drawn) | x | x | x | x | x | -30.3%[2.33 µM]
CCC1(c2ccccc2)NC(=O)N(CC(=O)Nc2ccc(N3CCCC3)cc2C)C1=O (stereo not drawn) | -14.8 | 44.7µM* | u | 44.7µM* | -17.0 | 1.78µM*
Cc1ccc(S(=O)(=O)N2CCN(Cc3ccco3)CC2)cc1C | -1.5 | -2.1% | 25.2% | -16.2% | 0.3 | x
Fc1ccc(OCCCCN2CCOCC2)cc1 | 21.7 | -4.5% | 23.4% | -11.3% | 5.1 | -5.5%[59 µM]
COc1ccc(S(=O)(=O)Nc2c(F)cccc2F)cc1 | 6.1 | 25.1µM* | 50.1µM* | -14.5% | 6.0 | -4.3%
Cc1cccc(OCC(=O)OCC(=O)Nc2sccc2C(N)=O)c1 | 1.1 | 4.8% | 16.9%[57 µM] | x | -9.9 | x
CCCCSc1nc(NCc2ccco2)c2c3c(sc2n1)COC(C)(C)C3 | 1.0 | -22.5% | 28.7% | -27.5% | 0.9 | 50.1µM*
Clc1ccc(OCc2nnc(SCc3nc4ccccc4[nH]3)n2Cc2ccco2)cc1 | -14.9 | u | -7.6% | -31.2% | -3.9 | 39.8µM*
O=C(CCS(=O)(=O)c1cccc2nsnc12)NC1CCCCC1 | 2.4 | -13.2% | 24.1% | -1.0% | -0.9 | 22.4µM*
COc1ccc(-c2noc(CSc3nnc(C)n3-c3ccc(C)c(C)c3)n2)c(OC)c1 | x | -28.8% | 28.2% | -20.3% | x | -23.8%[59 µM]
O=C(CSc1n[nH]c(=O)[nH]c1=O)N/N=C/c1ccccc1O | -76.8* | -16.7% | 18.9% | 1.8% | -79.9* | 15.5%[59 µM]
